The supplement of paper PMC10338343
± gives the standard deviation.

System: EfPiwi piRISC loaded with piRNA #1 (26 nt)
Assay: pre-steady-state target cleavage rate (min^-1); auxiliary factor: 500 nM Ephydatia muelleri Gtsf1; guide: piRNA #1 5'p-UGAGGUAGUAGGUUGUAUAGUAUCCA; MIWI and MILI are mouse PIWI proteins and EfPiwi is from a freshwater sponge; tags in brackets are library labels; higher = faster piRNA-guided slicing of the target
Description: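 Cleave-'n-Seq: a library of target RNAs (target site in constant flanks) at […] was incubated with 1 nM active freshwater sponge Ephydatia fluviatilis Piwi piRISC (synthetic 5'-monophosphorylated piRNA guide) with or without 500 nM EmGtsf1 at 33 °C for 1 min to 16 h. Uncleaved targets were sequenced and the pooled three trials fitted to a burst-and-steady-state model to give the pre-steady-state cleavage rate (min^-1). Sequence is the target site only. Fits with R² ≤ 0 are excluded.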

Sequence	pre-steady-state target cleavage rate
GGAGACGGUACUAUACAACCUACUACCUCA	0.0154 ± 0.0059
GGAGUAGGAUACUAUACAACCUACUACCUCA	0.0546 ± 0.019
GGAGACGAAACUAUACAACCUACUACCUCA	0.0619 ± 0.022
GGAGACGAUACUUUACAACCAACUACCUCA	0.00358 ± 0.0022
GGAGACCAUACUAUACAACCUACUACCUCU [g2:g23:cont:t1U]	1.45 ± 0.55
GGAGUGGAUACUAUACAACCUACUAGGACA	0.00314 ± 0.0029
GGAGUGGAUACUAUACAACCUACUGCCUCA	0.00835 ± 0.0028
GGAGUGGAUUCUAUACAACCUACUACCUCA	0.00893 ± 0.0047
GGAGACCAUACUAUACAACCUACUACCUCCA	0.0119 ± 0.0039
GGAGAGGAUACUAUACUAGCUACUACCUCA	0.00387 ± 0.0029
GGAGACGAUACUAUACUACCUAGUACCUCA	0.00268 ± 0.0016
GGAGACGAUACUAUGACAACCUACUACCUCA	0.00896 ± 0.0044
GGAGAGGAUACUAUACAACGUACUAGCUCA	0.0029 ± 0.0015
GGAGACCUAACUAUACAACCUAGUACCUCA	0.00385 ± 0.0021
GGAGACCUAACAAAACAACCUACUACCUCA	0.00903 ± 0.0046
GGAGACGAUACUAAACAACCAACUACCUCA	0.0024 ± 0.0017
GGAGACCUAACUAUACAACCUAGUUCCUCA	0.00297 ± 0.0025
GGAGACGAUACUAUACAACCUAGUACGUCA	0.00328 ± 0.0016
GGAGUGGAAACUAUACAACCUAGUACCUCA	0.00276 ± 0.0018
GGAGACCAUACUAUACAAACCUACUACCUCA	0.00703 ± 0.0028

Sequence	pre-steady-state target cleavage rate
GGAGACGAUACUAUACAACCUUCAACCUCA	0.00247 ± 0.0013
GGAGACCAUACUAUACAACCUAUUACCUCA	0.0186 ± 0.0067
GGAGACCAAACUAUACUACCUACUACCUCA	0.00362 ± 0.0032
GGAGACCAUACUAUACAACCUACUACCCCA	0.00577 ± 0.0028
GGAGACCAUAGUAUACAACCUACUACGUCA	0.00463 ± 0.0028
GGAGUCGAUACUAUACAACCUACUACCUCA	0.106 ± 0.034
GGAGUGCAUACUAUACAACCUACUACCUCA	0.0787 ± 0.029
GGAGAGGAUACUACACAACCUACUACCUCA	0.00871 ± 0.004
GGAGAGGAUACUAUACAACCUACUUGGAGA [g7:g25:cont:t1A]	0.00281 ± 0.0022
GGAGAGGAUACUAUAGAACCUACUACGUCA	0.00228 ± 0.0021
GGAGAGGAUACUAUACAACCAUCUACCUCA	0.0052 ± 0.002
GGAGACGAUACUAUACAACCUACAACCUCA	0.00407 ± 0.0013
GGAGACGAUACUAUACAACCAACUACCUGA	0.00427 ± 0.0022
GGAGACCUAACUAUACAACCUACUAGCUCA	0.00459 ± 0.0036
GGAGUGGAUAGUAUACAACCUACUACGUCA	0.00277 ± 0.0018
GGAGACCUAACUAUACAACCUUCUACCUCA	0.00554 ± 0.0031
GGAGAGGAUACAUAACAACCUACUACCUCA	0.00445 ± 0.004
GGAGACGUUACUAUACAAGCUACUACCUCA	0.00435 ± 0.002
GGAGUCGGAUACUAUACAACCUACUACCUCA	0.0621 ± 0.024
GGAGACCAUACUAUACAACCAACUAGCUCA	0.0061 ± 0.0043
